From PubChem BioAssay
Active and inactive are the calls of the source. Unless noted, the rule behind the calls is not given here.

Experiments:
[1] = HepG2 liver cancer cell viability effects, profiling panel, resazurin fluorescence, 24 h, PK04 Diversity Set (AID 1172); conditions: higher = more signal; note: test concentration not given here
[2] = basal S. cerevisiae growth modulation, no modifier, primary screen, OD600, strain BY4716, 24 h, basal condition (AID 1173); conditions: OD600, 24 h, higher = more signal, called active from +8 up or from −8 down
[3] = MM1S myeloma cell viability, profiling panel, resazurin fluorescence, basal, 24 h, PK04 Diversity Set (AID 1174); conditions: higher = more signal, called active from +8 up or from −8 down;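 note: MM1S multiple myeloma cell line; test concentration not given here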
[4] = target: Dihydroorotate dehydrogenase (quinone), mitochondrial (Plasmodium falciparum (isolate 3D7)) (UniProt Q08210); assay: PfDHODH enzyme inhibitors, primary screen, biochemical, C-terminal His tag, absorbance 600 nm (AID 1175); conditions: DCIP absorbance 600 nm, higher = more signal, called active from +8 up or from −8 down;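 note: recombinant parasite enzyme with a five histidine tag at its C terminus; test concentration not given here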
[5] = P. aeruginosa biofilm formation inhibitors, primary screen, strain PAO1, LB-PBS medium, absorbance 600 nm (AID 1176); note: test concentration not given here; conditions: P. aeruginosa PAO1 growth/biofilm, A600, 12 h; higher = more signal
[6] = S. cerevisiae RM11-1a growth modifiers, primary screen, strain RM11-1a, OD600, basal, 24 h (AID 1177); conditions: OD600, 24 h, higher = more signal, called active from +8 up or from −8 down;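 note: cultures grown under basal conditions with no added stressor; test concentration not given here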
[7] = E. coli acrAB mutant growth effects, primary screen, E. coli filamentation inducers, strain DRC39, OD650, 24 h (AID 1178); conditions: higher = more signal, called active from +8 up or from −8 down;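 note: growth measured as culture turbidity by optical density at 650 nm; test concentration not given here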
[8] = E. coli acrAB mutant growth effects, primary screen, E. coli filamentation inducers, strain DRC39, OD650, 48 h (AID 1179);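 note: screen aims at cell division blockers that make cells filament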; conditions: E. coli DRC39 delta-acrAB growth, higher = more signal, called active from +8 up or from −8 down
[9] = RPMI8226 myeloma cell viability, profiling panel, resazurin fluorescence, basal, 24 h, PK04 Diversity Set (AID 1180); conditions: higher = more signal;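 note: RPMI8826 multiple myeloma cell line at 5000 cells per well; test concentration not given here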
[10] = target: E3 ubiquitin-protein ligase XIAP (Homo sapiens) (UniProt P98170); assay: XIAP binders, primary screen, biophysical, small-molecule microarray, fluorescence 635 nm (AID 1181); conditions: small-molecule microarray binding, higher = more signal;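 note: score merges 667 nm emission and signal to noise over triplicate slides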
E3 ubiquitin-protein ligase XIAP (Homo sapiens), sequence (P98170 whole entry, looked up): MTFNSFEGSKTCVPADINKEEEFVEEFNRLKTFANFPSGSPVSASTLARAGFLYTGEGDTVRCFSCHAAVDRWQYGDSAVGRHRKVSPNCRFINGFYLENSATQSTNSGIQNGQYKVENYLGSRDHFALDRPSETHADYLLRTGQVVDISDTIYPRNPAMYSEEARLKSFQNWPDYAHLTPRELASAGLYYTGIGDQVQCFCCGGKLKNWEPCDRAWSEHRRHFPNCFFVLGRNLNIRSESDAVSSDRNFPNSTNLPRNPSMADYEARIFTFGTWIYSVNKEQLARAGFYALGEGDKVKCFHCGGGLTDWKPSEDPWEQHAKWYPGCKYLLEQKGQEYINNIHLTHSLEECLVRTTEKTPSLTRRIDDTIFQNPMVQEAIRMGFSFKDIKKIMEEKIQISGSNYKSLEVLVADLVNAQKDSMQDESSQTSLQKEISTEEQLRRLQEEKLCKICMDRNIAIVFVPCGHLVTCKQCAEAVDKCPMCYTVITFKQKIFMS

Dihydroorotate dehydrogenase (quinone), mitochondrial (Plasmodium falciparum (isolate 3D7)), sequence (Q08210 whole entry, looked up): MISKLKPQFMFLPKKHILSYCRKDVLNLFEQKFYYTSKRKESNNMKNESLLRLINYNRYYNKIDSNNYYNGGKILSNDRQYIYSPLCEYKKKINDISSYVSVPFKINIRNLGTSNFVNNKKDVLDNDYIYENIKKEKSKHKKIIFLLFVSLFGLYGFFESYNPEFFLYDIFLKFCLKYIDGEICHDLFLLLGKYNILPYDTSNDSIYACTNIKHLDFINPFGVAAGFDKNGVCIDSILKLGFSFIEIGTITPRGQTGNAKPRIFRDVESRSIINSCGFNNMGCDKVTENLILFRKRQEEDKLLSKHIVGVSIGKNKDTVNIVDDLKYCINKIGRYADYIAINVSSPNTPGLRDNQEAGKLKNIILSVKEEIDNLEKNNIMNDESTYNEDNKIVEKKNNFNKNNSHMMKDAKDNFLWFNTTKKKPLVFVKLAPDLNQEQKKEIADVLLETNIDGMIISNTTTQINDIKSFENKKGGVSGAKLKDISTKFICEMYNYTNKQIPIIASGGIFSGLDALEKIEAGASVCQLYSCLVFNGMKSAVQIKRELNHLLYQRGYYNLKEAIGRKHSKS

Compound | z-score [1] | z-score [2] | z-score [3] | composite z-score [4] | z-score [5] | z-score [6] | z-score [7] | z-score [8] | z-score [9] | composite z-score [10]
COc1ccc(CCN2C(=O)[C@@]3(Cc4ccccc42)c2ccccc2C(=O)N(Cc2ccccc2Cl)[C@H]3c2ccc(CO)cc2)cc1 | -0.349 | -0.542 (inactive) | 0.249 (inactive) | -6.31 (inactive) | 1.57 (inactive) | 0.215 (inactive) | 0.157 (inactive) | 0.353 (inactive) | 0.314 | -0.142
CCCCCN1CC=CC23O[C@@H]4/C=C\CCCOC(=O)C4[C@H]2C(=O)N(CCCCCCO)[C@@H]3C1=O (stereo not given in full) | 0.239 | -2.73 (inactive) | 0.972 (inactive) | -2.25 (inactive) | 1.45 (inactive) | -3.12 (inactive) | 0.758 (inactive) | 0.868 (inactive) | 1.42 | 0.147
O=C1c2ccccc2[C@@]2(Cc3ccccc3N(Cc3ccccc3)C2=O)[C@H](c2ccc(CO)cc2)N1C1CCCCC1 | 0.281 | 1.61 (inactive) | -0.242 (inactive) | -11.6 (active) | 0.407 (inactive) | 1.57 (inactive) | 0.281 (inactive) | 0.256 (inactive) | -0.0776 | -0.239
O=C(NCc1ccccc1)[C@]1(CCS(=O)(=O)c2ccccc2)N=C(c2ccc(OCCCO)cc2)O[C@@H]1c1ccccc1 | 0.0669 | 1.08 (inactive) | -0.866 (inactive) | -0.549 (inactive) | 0.0937 (inactive) | 1.91 (inactive) | 0.79 (inactive) | 1.05 (inactive) | 0.253 | 0.323
C=C(COC)C(=O)CC[C@@H](OC(=O)c1cccnc1)c1ccc(CO)o1 | 0.114 | -0.0873 (inactive) | 0.78 (inactive) | -0.604 (inactive) | 0.649 (inactive) | -0.318 (inactive) | 0.831 (inactive) | 0.555 (inactive) | 0.807 | -0.0802
CCCCCCCCCCC(O)C1C=CC2C(=O)N(Cc3ccccc3)C(=O)C2N1n1cnnc1 (stereo not given) | -1.17 | -0.472 (inactive) | -1.39 (inactive) | -1.2 (inactive) | -0.541 (inactive) | -0.623 (inactive) | -0.845 (inactive) | -0.592 (inactive) | -1.15 | -0.0085
CC(C)=CCCC(C)=CC(O)C1C=CC2C(=O)N(c3ccccc3)C(=O)C2N1Nc1ccccc1 (stereo not given) | -1.4 | -1.66 (inactive) | -1.49 (inactive) | 0.0928 (inactive) | 1.32 (inactive) | 0.42 (inactive) | -0.994 (inactive) | -0.927 (inactive) | -1.56 | 0.0655
O=C1C2C=CC(C(O)c3ccc(B(O)O)cc3)N(Nc3ccccc3)C2C(=O)N1c1ccccc1 (stereo not given) | -1.28 | -0.841 (inactive) | -1.35 (inactive) | -0.395 (inactive) | 0.546 (inactive) | 0.0003 (inactive) | 0.17 (inactive) | -0.346 (inactive) | -1.59 | 0.0623
Cc1ccc(F)cc1S(=O)(=O)N[C@@H]1CCN(Cc2ccc(-c3ccccc3)cc2)C1 | -0.603 | -19.1 (active) | -3.27 (inactive) | -0.427 (inactive) | 0.425 (inactive) | -22.4 (active) | -20.5 (active) | -20 (active) | -2.16 | 0.0368
O=C/C=C/c1ccc2c(c1)OCO2 | 0.134 | -12.8 (active) | -0.155 (inactive) | -1.32 (inactive) | 0.227 (inactive) | -1.87 (inactive) | -1.34 (inactive) | 0.594 (inactive) | -0.211 | -0.118
COC(=O)c1ccc(OC)c(/C=C\CC(OC(C)=O)c2ccccc2)c1 (stereo not given) | 0.0209 | -1.17 (inactive) | -0.345 (inactive) | -3.79 (inactive) | -0.351 (inactive) | -0.639 (inactive) | 0.0847 (inactive) | -0.396 (inactive) | -1.1 | 0.0131
CC(=CC1CCCCC1)[C@@H](NC(=O)c1ccc(C(F)(F)F)cc1)c1ccc(-c2ccccc2)cc1 | 0.0536 | 1.08 (inactive) | -0.549 (inactive) | -0.468 (inactive) | 1.31 (inactive) | 0.088 (inactive) | -1.16 (inactive) | -0.822 (inactive) | -0.18 | -0.115
CC(C)CNC(=O)[C@@]1(c2ccc([N+](=O)[O-])cc2)CC(=O)N(CC23CC4CC(CC(C4)C2)C3)[C@@H]1c1ccc(CO)cc1I | -2.55 | 0.431 (inactive) | -2.77 (inactive) | 0.989 (inactive) | 1.9 (inactive) | 1.69 (inactive) | -0.507 (inactive) | -0.91 (inactive) | -3.94 | -0.144
O=C1C2C=CC(C(O)c3ccc(F)cc3)N(Nc3ccccc3)C2C(=O)N1c1ccccc1 (stereo not given) | -1.24 | -3.05 (inactive) | -1.33 (inactive) | 0.485 (inactive) | 0.888 (inactive) | 0.723 (inactive) | -0.811 (inactive) | 0.128 (inactive) | -0.535 | -0.229
CN1C(=O)C2C=CC(C(O)c3ccccn3)N(Nc3ccccc3)C2C1=O (stereo not given) | -1.03 | 0.727 (inactive) | -0.467 (inactive) | 1.42 (inactive) | 1.28 (inactive) | 1.57 (inactive) | -0.206 (inactive) | -0.387 (inactive) | -0.878 | 0.742
CCOC(=O)C[C@H]1[C@H](OC(=O)c2ccccc2-c2ccccc2)[C@@H](NC(=O)c2ccc3ccccc3c2)c2cc(OCCCO)ccc2N1C(=O)c1ccc2ccccc2n1 | 1.33 | 0.682 (inactive) | 0.288 (inactive) | 0.428 (inactive) | -0.271 (inactive) | 0.876 (inactive) | 0.672 (inactive) | 0.641 (inactive) | 0.726 | -0.144
COCCOC(=O)N1C(=O)[C@@]2(c3cc(C#Cc4ccc(OC)cc4)ccc31)[C@H](C(=O)N1CCN(c3ncccn3)CC1)[C@H]1C(=O)O[C@H](c3ccccc3)[C@H](c3ccccc3)N1[C@@H]2c1ccc(O)cc1 | -0.221 | 0.558 (inactive) | -1.68 (inactive) | -1.45 (inactive) | 1.42 (inactive) | -0.604 (inactive) | -0.0707 (inactive) | 1.09 (inactive) | 0.0808 | 0.134
CC(=O)Nc1cc(Br)ccc1C(=O)O | -0.128 | 0.311 (inactive) | 0.161 (inactive) | -0.398 (inactive) | -0.103 (inactive) | -0.129 (inactive) | -0.141 (inactive) | -0.535 (inactive) | 0.357 | -0.239
COC(=O)[C@@]1(Cc2ccccc2)N=C(c2ccc(OCCCO)cc2)O[C@H]1c1ccccc1N=[N+]=[N-] | -0.914 | 0.0975 (inactive) | -2.58 (inactive) | 0.0308 (inactive) | 1.49 (inactive) | 1.57 (inactive) | 0.368 (inactive) | 0.752 (inactive) | -2.93 | 0.723
CS(=O)(=O)CCOC(=O)C1=CC(CCCO)=CC(c2cccs2)N(Cc2cc3c(cc2Br)OCO3)C=C1C(=O)OCCS(C)(=O)=O (stereo not given) | 1.13 | -2.65 (inactive) | 0.209 (inactive) | 0.359 (inactive) | 0.142 (inactive) | 0.379 (inactive) | 0.571 (inactive) | 0.503 (inactive) | 0.0578 | 0.122
C=CCOC(=O)[C@@H]1[C@H]2C(=O)O[C@H](c3ccccc3)[C@H](c3ccccc3)N2[C@H](c2ccc(OCCOC(=O)[C@@H]3C[C@@H]4C(=O)NCC(=O)N4[C@@H]3c3cccc(OCCO)c3)cc2)[C@@]12C(=O)Nc1ccc(I)cc12 | 0.0068 | 1.24 (inactive) | 0.132 (inactive) | -0.173 (inactive) | 2.17 (inactive) | 1.65 (inactive) | 0.451 (inactive) | 0.17 (inactive) | 0.487 | 0.0586
COc1ccc([Si](C)(C)[C@@H]2[C@@H](CCn3cc([C@H](O)c4ccccc4)nn3)O[C@]3(C(=O)N(Cc4cccc(N5CCOC5=O)c4)c4ccccc43)[C@H]2C)cc1 | 0.194 | -0.611 (inactive) | -2.91 (inactive) | 0.539 (inactive) | 1.35 (inactive) | 1.98 (inactive) | 1.44 (inactive) | 1.45 (inactive) | -0.424 | -0.102
COCCCNC(=O)[C@@]1(CCC(=O)OC(C)(C)C)N=C(c2ccc(OCCCO)cc2)O[C@H]1c1ccccc1CN=[N+]=[N-] | 0.495 | -0.78 (inactive) | -0.0488 (inactive) | -0.256 (inactive) | -0.167 (inactive) | 0.424 (inactive) | 0.481 (inactive) | -0.28 (inactive) | 0.423 | -0.212
[N-]=[N+]=NCc1ccccc1C[C@]1(C(=O)NCCN2CCOCC2)N=C(c2ccc(OCCCO)cc2)O[C@H]1c1ccccc1N=[N+]=[N-] | -0.854 | -0.318 (inactive) | -0.739 (inactive) | 0.345 (inactive) | 1.57 (inactive) | 0.145 (inactive) | 1.73 (inactive) | 1.08 (inactive) | -1.85 | 0.317
